Source: ChEMBL document CHEMBL5724796, “Tm Shift (DSF) assay results for EUbOPEN Chemogenomics Library” (2024)
“And” between values parts separate entries of the source, which are not always exact repeats. Identical values can stand only once.

What was measured:
Conditions in all cases: Compound concentration 20.0 uM
[1] = target: Tyrosine-protein kinase ABL1 (Homo sapiens) (UniProt P00519)
[2] = target: Bromodomain-containing protein 4 (Homo sapiens) (UniProt O60885)
[3] = target: Cyclin-dependent kinase 2 (Homo sapiens) (UniProt P24941)
[4] = target: Casein kinase I isoform delta (Homo sapiens) (UniProt P48730)
[5] = target: Glycogen synthase kinase-3 beta (Homo sapiens) (UniProt P49841)
[6] = target: Mitogen-activated protein kinase 1 (Homo sapiens) (UniProt P28482)
[7] = target: T1, Aurora kinase A (Homo sapiens) (UniProt O14965)
T1 sequence (whole entry): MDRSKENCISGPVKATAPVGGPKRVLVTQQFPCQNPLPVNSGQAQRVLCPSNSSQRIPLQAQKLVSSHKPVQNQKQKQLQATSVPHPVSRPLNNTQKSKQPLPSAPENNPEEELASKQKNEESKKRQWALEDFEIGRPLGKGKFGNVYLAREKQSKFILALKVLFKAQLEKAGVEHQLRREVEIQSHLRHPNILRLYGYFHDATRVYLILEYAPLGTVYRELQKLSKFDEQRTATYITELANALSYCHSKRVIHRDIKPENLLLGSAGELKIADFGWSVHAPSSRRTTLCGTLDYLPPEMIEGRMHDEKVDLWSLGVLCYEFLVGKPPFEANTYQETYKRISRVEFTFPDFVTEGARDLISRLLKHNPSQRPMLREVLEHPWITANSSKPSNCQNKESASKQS

[8] = target: T2, Transcription intermediary factor 1-alpha (Homo sapiens) (UniProt O15164)
T2 sequence (whole entry): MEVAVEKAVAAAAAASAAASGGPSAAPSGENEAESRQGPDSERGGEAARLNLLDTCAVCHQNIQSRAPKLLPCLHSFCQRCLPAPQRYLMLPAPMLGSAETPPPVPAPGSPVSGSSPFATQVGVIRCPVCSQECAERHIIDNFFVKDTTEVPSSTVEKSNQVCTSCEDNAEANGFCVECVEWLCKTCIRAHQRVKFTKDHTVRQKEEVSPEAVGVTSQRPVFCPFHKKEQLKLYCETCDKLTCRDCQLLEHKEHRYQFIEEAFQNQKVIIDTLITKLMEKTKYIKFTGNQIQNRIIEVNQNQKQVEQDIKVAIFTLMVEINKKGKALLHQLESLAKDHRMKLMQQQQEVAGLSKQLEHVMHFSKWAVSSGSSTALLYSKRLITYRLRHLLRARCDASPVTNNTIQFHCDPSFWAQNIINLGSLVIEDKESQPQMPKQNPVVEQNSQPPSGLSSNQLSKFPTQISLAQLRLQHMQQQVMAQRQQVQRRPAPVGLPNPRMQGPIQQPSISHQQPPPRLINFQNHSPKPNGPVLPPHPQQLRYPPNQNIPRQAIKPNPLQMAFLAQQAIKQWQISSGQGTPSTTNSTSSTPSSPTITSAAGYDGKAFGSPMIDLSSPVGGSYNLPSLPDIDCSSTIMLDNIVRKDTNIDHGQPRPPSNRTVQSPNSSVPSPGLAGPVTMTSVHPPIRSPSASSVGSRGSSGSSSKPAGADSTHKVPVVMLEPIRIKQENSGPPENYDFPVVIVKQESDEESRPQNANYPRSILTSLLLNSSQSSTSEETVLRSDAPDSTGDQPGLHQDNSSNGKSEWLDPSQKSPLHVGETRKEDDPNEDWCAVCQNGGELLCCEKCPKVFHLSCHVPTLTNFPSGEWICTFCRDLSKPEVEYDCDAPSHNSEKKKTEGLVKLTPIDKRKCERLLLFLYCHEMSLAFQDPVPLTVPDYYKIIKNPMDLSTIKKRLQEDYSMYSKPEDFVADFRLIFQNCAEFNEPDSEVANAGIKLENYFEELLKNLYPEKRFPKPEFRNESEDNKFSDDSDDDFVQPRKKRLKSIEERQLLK

Sequence of Casein kinase I isoform delta (Homo sapiens) (P48730 whole entry, looked up, canonical isoform): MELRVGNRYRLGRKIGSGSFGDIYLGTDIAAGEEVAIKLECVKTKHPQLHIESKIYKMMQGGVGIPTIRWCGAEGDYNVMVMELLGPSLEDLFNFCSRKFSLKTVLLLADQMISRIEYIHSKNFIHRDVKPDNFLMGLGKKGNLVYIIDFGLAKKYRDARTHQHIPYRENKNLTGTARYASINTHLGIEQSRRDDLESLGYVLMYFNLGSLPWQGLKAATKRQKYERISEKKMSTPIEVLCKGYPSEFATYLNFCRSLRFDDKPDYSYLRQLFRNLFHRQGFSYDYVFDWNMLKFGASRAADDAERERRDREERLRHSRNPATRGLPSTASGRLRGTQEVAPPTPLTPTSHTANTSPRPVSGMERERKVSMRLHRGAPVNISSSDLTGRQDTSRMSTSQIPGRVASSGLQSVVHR
Sequence of Tyrosine-protein kinase ABL1 (Homo sapiens) (P00519 whole entry): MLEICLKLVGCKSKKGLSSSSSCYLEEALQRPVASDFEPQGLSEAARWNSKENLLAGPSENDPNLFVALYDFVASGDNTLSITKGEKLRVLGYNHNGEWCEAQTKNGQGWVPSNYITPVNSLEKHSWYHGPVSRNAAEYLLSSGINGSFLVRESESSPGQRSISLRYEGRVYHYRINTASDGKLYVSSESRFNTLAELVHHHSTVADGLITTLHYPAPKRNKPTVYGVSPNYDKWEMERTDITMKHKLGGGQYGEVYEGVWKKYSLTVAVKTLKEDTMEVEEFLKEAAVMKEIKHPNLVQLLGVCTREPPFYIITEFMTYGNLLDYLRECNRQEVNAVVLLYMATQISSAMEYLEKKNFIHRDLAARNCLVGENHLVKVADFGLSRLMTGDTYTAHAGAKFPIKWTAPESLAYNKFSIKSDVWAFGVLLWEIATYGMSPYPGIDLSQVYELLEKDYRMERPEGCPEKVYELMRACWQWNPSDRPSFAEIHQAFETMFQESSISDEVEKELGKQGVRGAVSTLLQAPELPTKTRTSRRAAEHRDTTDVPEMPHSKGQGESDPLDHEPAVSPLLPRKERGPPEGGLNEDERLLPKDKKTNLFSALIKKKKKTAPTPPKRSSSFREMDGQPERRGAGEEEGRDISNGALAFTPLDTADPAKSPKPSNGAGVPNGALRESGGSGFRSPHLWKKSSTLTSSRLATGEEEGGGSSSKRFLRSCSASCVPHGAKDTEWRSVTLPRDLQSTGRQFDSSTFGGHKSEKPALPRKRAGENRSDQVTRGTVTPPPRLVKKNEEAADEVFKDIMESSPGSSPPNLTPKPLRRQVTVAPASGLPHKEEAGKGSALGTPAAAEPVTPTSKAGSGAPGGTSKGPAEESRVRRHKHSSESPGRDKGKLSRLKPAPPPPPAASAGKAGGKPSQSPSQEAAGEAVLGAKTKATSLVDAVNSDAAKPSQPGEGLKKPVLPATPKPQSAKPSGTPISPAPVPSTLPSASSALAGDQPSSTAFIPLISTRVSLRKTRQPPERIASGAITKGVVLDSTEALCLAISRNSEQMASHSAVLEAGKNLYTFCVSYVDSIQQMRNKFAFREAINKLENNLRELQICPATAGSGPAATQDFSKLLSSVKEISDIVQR
Sequence of Mitogen-activated protein kinase 1 (Homo sapiens) (P28482 whole entry): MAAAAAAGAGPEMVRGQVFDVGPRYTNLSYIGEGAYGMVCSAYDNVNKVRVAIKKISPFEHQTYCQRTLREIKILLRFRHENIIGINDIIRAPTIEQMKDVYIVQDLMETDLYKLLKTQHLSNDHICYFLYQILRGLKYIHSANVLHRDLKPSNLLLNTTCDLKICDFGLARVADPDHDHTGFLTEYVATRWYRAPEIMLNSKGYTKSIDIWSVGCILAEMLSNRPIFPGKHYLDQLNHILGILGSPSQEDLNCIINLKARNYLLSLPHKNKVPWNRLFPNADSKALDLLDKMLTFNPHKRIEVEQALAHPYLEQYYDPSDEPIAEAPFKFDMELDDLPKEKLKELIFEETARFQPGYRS
Sequence of Glycogen synthase kinase-3 beta (Homo sapiens) (P49841 whole entry, looked up): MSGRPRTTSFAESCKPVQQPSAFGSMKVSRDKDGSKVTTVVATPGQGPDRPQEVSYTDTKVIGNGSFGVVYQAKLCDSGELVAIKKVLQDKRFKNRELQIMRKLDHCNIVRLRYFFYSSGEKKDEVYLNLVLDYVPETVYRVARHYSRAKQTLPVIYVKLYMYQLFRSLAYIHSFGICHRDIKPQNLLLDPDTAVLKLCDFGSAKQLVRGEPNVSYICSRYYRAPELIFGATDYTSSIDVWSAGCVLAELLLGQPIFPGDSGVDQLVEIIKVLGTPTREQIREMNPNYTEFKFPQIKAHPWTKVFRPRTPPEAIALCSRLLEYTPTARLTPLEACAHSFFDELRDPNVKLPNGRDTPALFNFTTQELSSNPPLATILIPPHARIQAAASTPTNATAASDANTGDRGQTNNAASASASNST

SMILES	ΔTm [1]	ΔTm [2]	ΔTm [3]	ΔTm [4]	ΔTm [5]	ΔTm [6] [°C]	ΔTm [7]	ΔTm [8]
COc1cc([C@@H]2Oc3c(O)cc([C@H]4Oc5cc(O)cc(O)c5C(=O)[C@@H]4O)cc3[C@H]2CO)ccc1O	0.61 °C	-1.83 °C	0.16 °C	0.36 °C	3.53 °C	0.13	-1.74 °C	1.87 °C
COCc1nc(C(F)(F)F)[nH]c1-c1cc(C(=O)N2CC(c3ccc(C#N)cc3)C2)c(C)cc1C	0.13 °C	-3.21 °C	-0.08 °C	-0.27 °C	-1.21 °C	0.07	-2.54 °C	-1.79 °C
C[C@@H]1CN(Cc2ncccn2)C[C@H]1c1nc2c(cnn2C2CCOCC2)c(=O)[nH]1	0.63 °C	-2.54 °C	0.17 °C	-0.3 °C	0.32 °C	0.24	-2.46 °C	0.61 °C
CCCC(NC(=O)C(CC(C)C)NC(=O)OCc1ccccc1)C(=O)C(=O)NCc1ccccn1 (racemic)	0.33 °C	-1.67 °C	-0.66 °C	0.03 °C	-0.68 °C	-0.49	-1.04 °C	-0.95 °C
Cn1nc(C(C)(C)C)cc1C(=O)NC(Cc1cccc(Cl)c1)C(=O)NCC#N (stereo not given)	0.37 °C	-2.22 °C	0.71 °C	0.04 °C	0.23 °C	0.2	-1.33 °C	0.74 °C
CC(C)NCC(O)COC(Cn1c2ccccc2c2ccccc21)Cn1c2ccccc2c2ccccc21 (stereo not given)	0.25 °C	0 °C	-0.87 °C	-0.3 °C	-5.02 °C	-15	-0.78 °C	-3.49 °C
COC1CCN(C(=O)c2cc(Cc3n[nH]c(=O)c4ccccc34)ccc2F)CC1	0.56 °C	-2.02 °C	0.16 °C	-0.31 °C	0.09 °C	0.51	-2.39 °C	-0.67 °C
Cc1ccc2c(c1)nc(/C=C/c1cccc3cccnc13)n2-c1cccc(OCCCN2CCN(C)CC2)c1	0.62 °C	-5.41 °C	-0.28 °C	-0.14 °C	-0.72 °C	0.14	-2.49 °C	1.41 °C
O=S(=O)(O)c1ccc2cc(/N=N/c3cc(S(=O)(=O)O)c4cccnc4c3O)ccc2c1	0.53 °C	-2.44 °C	2.89 °C	0.85 °C	1.3 °C	-3.54	-2.45 °C	-1.13 °C
O=C(O)Cc1ccc(Cc2cc(-c3cccc(Cl)c3)nc(C(F)(F)F)c2)cc1	0.68 °C	-4.37 °C	1.64 °C	-0.18 °C	-1.53 °C	0.39	-2.1 °C	-0.93 °C
CNCCN(C)Cc1cn[nH]c1-c1ccc(OC2CC(OCCC3CCOCC3)C2)cc1 (stereo not given)	0.66 °C	-1.82 °C	0.43 °C	0.19 °C	-0.94 °C	0.05	-0.58 °C	-1.33 °C
Cc1cc2cc(NS(=O)(=O)c3ccc(C#N)cc3)ccc2n(C)c1=O	0.57 °C	-0.91 °C	0.09 °C	0.09 °C	0.03 °C	-3	-1.09 °C	0.17 °C
Cc1ncccc1-c1cnc(NCc2c(F)ccc3c2CCO3)n2cnnc12	0.04 °C	-1.73 °C	0.42 °C	0.15 °C	-0.06 °C	0.37	-0.39 °C	-1.52 °C
CC(C)Cc1nn(C)c(=O)c2c(SCCCO)n(Cc3cccc4ccccc34)cc12	-3.82 °C and -3.97 °C	-4.1 °C and -4.31 °C	-0.96 °C and -1.96 °C	-8.7 °C and -11.7 °C	-0.77 °C and -4.36 °C		-2.79 °C and -2.11 °C	-0.87 °C and 0.82 °C
COCc1nc2cnc3cc(-c4c(C)noc4C)c(OC[C@H]4CCNC4)cc3c2n1[C@H](C)c1ccccc1	0.66 °C		0.15 °C	0.02 °C	-0.25 °C	0.32	-1.27 °C	1.49 °C
COc1cc(Oc2ccnc3cc(OC)c(OC)cc23)ccc1NC(=O)NC(C)c1nccs1 (stereo not given)	9.54 °C	-3.36 °C		0.28 °C	-1.46 °C	-9.78	-0.11 °C	-0.38 °C
CCCCN(Cc1ccc(C(=O)NO)cc1)C(=O)Nc1ccccc1	0.74 °C	-1.81 °C	0.54 °C	0.26 °C	-0.89 °C	0.25	-0.07 °C	-1.23 °C
O=C1c2ccccc2C(=O)c2oc(-c3cccnc3)nc21	0.81 °C	-2.99 °C	0.36 °C	-0.59 °C	0.34 °C	0.32	-2.61 °C	-0.87 °C
CN1CCN(c2ccc3nc(-c4c(N)c5c(F)cccc5[nH]c4=O)[nH]c3c2)CC1		-0.49 °C	0.73 °C	2.74 °C	3.22 °C	-0.2	2.63 °C	-0.57 °C
CN(Cc1cc(Br)cc(Br)c1N)C1CCCCC1	-0.03 °C	-2.64 °C	-0.09 °C	-0.11 °C	-0.69 °C		-0.8 °C	0.31 °C
